Peg3 promoter – Peg3 promoter-driven luciferase inhibitors, primary screen, cell-based, HeLa, luciferase luminescence | HeLa PEG-Prom luciferase reporter, overnight | inhibition, % at 20 µM | hit rate 1.7% among 360,000 | AID 588405, 2011;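 active = inhibition of at least 50% at 20 µM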
KKLEB tox – cytotoxicity in KKLEB CF airway cells, primary screen, cytotoxicity control for CF NF-kB inhibitor project, cell-based, uHTS, fluorescence assay plates; KKLEB CF airway cells viability, ATPlite luminescence, overnight; active compounds read low; cells stimulated with P. aeruginosa culture filtrate; activity change (cytotoxicity), % at 5 µM; hit rate 0.36% among 360,000; AID 602141, 2011;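 active = corrected activity change at or below -50% at 5 µM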
HIF-2a inh – HIF-2a reporter inhibitors, primary screen, luminescence, 786-0 RCC cells; 786-0 RCC cells HIF-2a reporter, luciferase luminescence, overnight; inhibition, % at 18.8 µM; hit rate 0.72% among 360,000;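 active = inhibition of the luminescence signal of 40% or more relative to plate controls, in a single-dose primary screen at 18.75 µM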
MITF TRPM1 inh – inhibitors of MITF-dependent TRPM1 promoter reporter, primary screen, cell-based, SK-MEL-5, single point, luciferase | inhibition, % at 12.5 µM | SK-MEL-5 TRPM1 promoter luciferase, 24 h | hit rate 0.83% among 330,000 | AID 488899, 2010;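 active = mean inhibition across replicates of 60% or more, whatever share of single replicates reaches that level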
CF NFkB block – inhibitors of PAF-induced NF-kB signaling, primary screen, cell-based, GFP fluorescence, uHTS; inhibition, % at 5 µM; hit rate 0.86% among 360,000; KKLEB NF-kB-GFP reporter, GFP fluorescence overnight; AID 588850, 2011;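 active = at least 50% inhibition at 5 µM, scaled per plate between neutral and stimulator controls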;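 also: PAF is a Pseudomonas aeruginosa culture filtrate used as stimulus; plate controls were PAF-stimulated DMSO wells for no effect and unstimulated DMSO wells for full effect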
Shn3 inh set2 – reduction of Shn3 3'UTR firefly luciferase signal, primary screen, Schnurri-3 inhibitor project, cell-based, Clone20 osteoblasts, set 2 | Clone20 osteoblast Shn3 3'UTR firefly luciferase, 24 h | inhibition, % at 12.5 µM | hit rate 0.52% among 360,000 | AID 588674, 2011;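 active = mean inhibition of at least 75% with every replicate also reaching 75%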;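 also: 0% = median of neutral control wells and 100% = pilot-screen positive control compound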
CF NFkB inh conf – inhibitors of PAF-induced NF-kB signaling, retest, confirmation, cell-based, GFP fluorescence, single concentration | shares compounds with CF NFkB block | KKLEB CF airway cells, overnight | inhibition, % at 5 µM | hit rate 64% among 1,300; in the data active = inhibition above about 40%;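 also: stimulus PAF is a Pseudomonas aeruginosa filtrate and not platelet activating factor; plate controls were DMSO wells with stimulus for no effect and unstimulated DMSO wells for full effect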
Mdm2-MdmX confirm – retested Mdm2-MdmX interaction blockers, confirmation, cell-based, luminescence, single concentration, set 2; shares compounds with HIF-2a inh; hit rate 99% among 740; SaOS-2 split-luciferase Mdm2/MdmX complementation; inhibition, % at 8 µM;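 active = mean inhibition of the luminescence signal across two replicates at or above 26 percent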
HIF-2a inh conf – HIF-2a reporter inhibitor retest, confirmation, luminescence, 786-0 RCC cells; hit rate 56% among 1,800; inhibition, % at 18.8 µM; shares compounds with HIF-2a inh; AID 651580, 2012; HIF-2a luciferase reporter luminescence, overnight;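 active = mean inhibition across four replicates of at least 40 percent at the single tested concentration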
HIF-1a cs – HIF-1a luciferase reporter signal reduction – MiaPaCa-2 cells, single concentration, counter-screen for HIF-2a inhibitor project, confirmation. shares compounds with HIF-2a inh. MiaPaCa-2 HIF-1a luciferase reporter, desferoxamine, overnight. inhibition, % at 18.8 µM. hit rate 72% among 1,800. AID 651589, 2012;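 active = mean inhibition of the reporter signal across four replicates at the single tested dose of 50% or more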
* hit, by the source's call; x = no result given. This is a sample that favours compounds with a hit; in the whole collection about 2.7% have one here.

SMILES | Peg3 promoter | KKLEB tox | HIF-2a inh | MITF TRPM1 inh | CF NFkB block | Shn3 inh set2 | CF NFkB inh conf | HIF-2a inh conf | HIF-1a cs | others
N#Cc1ccc(-c2nc3c4ccccc4ccn3c2Cc2cccc(Cl)c2)cc1 | -13.8 | -9.3 | -25.2 | x | -24.1 | 5.9 | x | x | x
COCCCN=C1NN=C(c2cc(C)n(Cc3ccco3)c2C)CS1 | -72.6 | -8.2 | -68.0 | 37.8 | 22.5 | -13.1 | x | x | x
COC(=O)COc1ccc(/C=N/NC(=O)CN(c2ccccc2OC)S(=O)(=O)c2ccccc2)cc1 | 18.4 | -0.1 | 57.0* | 8.1 | 20.0 | -14.9 | x | 74.5* | 57.4*
C[C@@H]1CN([C@@H](C)CO)C(=O)c2cc(NC(=O)Nc3ccccc3)ccc2O[C@@H](C)CCCCO[C@H]1CN(C)C(=O)Nc1ccc(C(F)(F)F)cc1 | 11.8 | -16.5 | 4.2 | x | -52.9 | 14.1 | x | x | x
COc1ccc(C(C#N)CC(=O)c2ccc(OCc3ccccc3)c(OC)c2)cc1OC (stereo unspecified) | -9.3 | -2.5 | 1.3 | x | 20.5 | 23.7 | x | x | x
CCCNC(=O)C1(C)CCCN(C(=O)COc2ccc(Cl)cc2Cl)C1 (stereo unspecified) | 22.4 | 2.3 | -1.9 | x | -4.6 | 7.9 | x | x | x
COc1cc(C23CCCN(CCC(C(C)(C)C)C2)C32OCCO2)cc(OC)c1OC (stereo unspecified) | x | x | 5.6 | x | x | x | x | x | x
COc1cc(/C=C/C(=O)c2ccc([N+](=O)[O-])o2)ccc1O | 100.9* | -21.0 | 96.9* | 85.2* | 83.4* | 97.3* | 2.2 | 78.8* | 104.6*
Cc1cccc(NS(=O)(=O)c2ccc(-c3cnc(C4CC4)o3)cc2)c1C | 31.8 | 11.0 | 41.7* | 40.9 | 51.8* | 29.4 | 87.0* | 19.9 | 66.9*
C=C(C(=O)c1ccccc1)C(NC(C)(C)C)c1ccccc1 (stereo unspecified) | 104.4* | -35.2 | 85.4* | 99.2* | 50.5* | 37.3 | -403.6 | 98.3* | 105.4*
Cc1ccc(-c2nc3ccccc3c(=O)o2)cc1 | -139.9 | 8.0 | -203.8 | -23.3 | 1.1 | -21.5 | x | x | x
CCOc1ccccc1NC(=O)c1nc(S(=O)(=O)Cc2ccccc2)ncc1Cl | 99.1* | -30.6 | 90.3* | 78.3* | 79.9* | 96.3* | 94.4* | 98.6* | 104.1*
COC(=O)c1ccc2c(=O)n(CCCCCC(=O)N3CCN(c4ccccc4)CC3)c(=O)[nH]c2c1 | 47.1 | 1.5 | 3.0 | 8.5 | -8.2 | 77.8 | x | x | x
COc1cc(CN2C[C@@H](CO)O[C@@H](n3cnc4c(N5CCCC5)ncnc43)C2)cc(OC)c1OC | 8.8 | 1.2 | 0.1 | x | 19.5 | 0.0 | x | x | x
CCCCCCCCN1C(=O)[C@H](CC(=O)NCc2cccc(C(F)(F)F)c2)C[C@@]2(C(=O)OC)CC(C)(C)CC=C12 | x | x | 8.7 | x | x | x | x | x | x
NC(=O)CCC(C(=O)O)N1C(=O)C2C3CCC(C3)C2C1=O (stereo unspecified) | -1.3 | -2.1 | 6.4 | x | -8.5 | -8.7 | x | x | x
COc1ncnc2c1oc1nc(CC(C)C)c3c(c12)CCCC3 | 9.5 | -5.6 | 14.1 | -19.5 | 12.1 | 17.1 | x | x | x
CC(C)CN=C(NS(=O)(=O)c1ccccc1)C(Cl)(Cl)Cl | 99.5* | -23.0 | 91.7* | 85.9* | 87.9* | 65.5 | 92.7* | 93.0* | 104.8*
CCOC(=O)CS(=O)(=O)c1nc(-c2ccccc2)cc(C(F)(F)F)n1 | 105.2* | -21.4 | 89.3* | 101.5* | 78.7* | 97.4* | 59.5* | 81.6* | 65.0*
CCS(=O)(=O)c1ncc(Cl)c(C(=O)Nc2ccccc2OC)n1 | 103.6* | -36.1 | 92.6* | 40.9 | 85.0* | 96.8* | 96.4* | 0.6 | 99.3*
N#Cc1cccc(NC(=O)c2cc(C3CCCCN3C(=O)c3ccccn3)on2)c1 (stereo unspecified) | 2.2 | 6.8 | 3.3 | x | 3.7 | -10.4 | x | x | x
Cc1cc(C)c2nc(C(F)(F)F)c(C#N)c(N)c2c1 | 72.6* | -16.1 | 11.8 | -20.0 | 70.2* | 11.0 | 92.3* | x | x | Mdm2-MdmX confirm=83.2*
Cn1nnnc1Sc1ncnc2scc(-c3ccc[nH]3)c12 | -48.4 | -8.9 | 72.2* | 84.1* | 83.0* | 70.9 | 64.3* | 40.9* | 99.6*
Nc1ncnc(N2CCc3ccccc32)c1[N+](=O)[O-] | 37.0 | -24.0 | 18.3 | 22.7 | 83.4* | -3.4 | 98.3* | x | x | Mdm2-MdmX confirm=92.7*
O=C(Cn1cc(C(F)(F)F)cc(Cl)c1=O)NCc1ccccc1 | -155.2 | -6.8 | -161.9 | -46.0 | 6.8 | -41.6 | x | x | x
SMILES | Peg3 promoter | KKLEB tox | HIF-2a inh | MITF TRPM1 inh | CF NFkB block | Shn3 inh set2 | CF NFkB inh conf | HIF-2a inh conf | HIF-1a cs | others
O=C(CCl)N(Cc1cc(=O)[nH]c2ccccc12)c1ccccc1 | 84.6* | -34.3 | 47.1* | 69.2* | 69.2* | 3.3 | 73.9* | 69.8* | 103.9* | Mdm2-MdmX confirm=101.5*
O=C(NC1CCCCC1)N(c1ccccc1)c1nnc(-c2cccc([N+](=O)[O-])c2)s1 | -148.7 | 12.2 | -193.5 | x | -3.2 | -0.4 | x | x | x
CC(C)(C)C(=O)NC(=S)NNC(=O)c1ccncc1 | -48.4 | -15.5 | -16.2 | 10.7 | -8.4 | 3.6 | x | x | x
CCCCN(C)C(=O)c1sc(=O)n(Cc2ccc(Cl)c(Cl)c2)c1C | 16.5 | -10.3 | 8.2 | x | 10.6 | 4.2 | x | x | x
Cc1nnc(SC(=O)N2c3ccccc3Sc3ccccc32)s1 | 98.5* | -58.3* | 18.6 | 76.4* | 68.8* | 61.6 | x | x | x | Mdm2-MdmX confirm=103.2*
CN(C)c1ncnc2c1ncn2C1OC(CO)C(O)C1O (stereo unspecified) | 27.6 | -43.0 | 52.0* | 42.0 | 45.7 | 95.7* | x | 26.1 | 42.2
O=C1Nc2ccccc2-n2nnnc2C1N1CCN(C(=O)c2ccco2)CC1 (stereo unspecified) | x | x | 3.4 | x | x | x | x | x | x
Cc1cc(C)cc(NS(=O)(=O)c2ccc(-c3cnc(C4CC4)o3)cc2)c1 | 13.0 | -31.1 | 39.5* | 40.9 | 64.0* | 74.2 | 81.5* | 24.9 | 60.4*
COc1ccc(-c2cc(C(F)(F)F)nc(S(C)(=O)=O)n2)cc1 | 100.4* | -37.3 | 89.2* | 61.2* | 73.6* | 94.7* | 57.7* | 30.1 | 103.0* | Mdm2-MdmX confirm=102.5*
